Where “and” joins values, the source holds several entries; their conditions need not be identical. Equal values may be shown once. Out of some 5,500 compounds screened, about 2,000 (36%) were called active. Another 18% or so got no clear call; they are omitted. Cut-off read from the data, not from the text of the source: active = normalized growth mostly below about 0.91 (no sharp cut-off); inconclusive = no clear call, values can overlap the other calls; inactive = mostly above about 0.92. The list shows a part of the results.
Assay: chemical genetic growth profiling, strain panel (AID 1159580);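 note: tested at 20 µM; growth read once vehicle control cultures reached saturation at 30 °C; 1 = growth at the plate median or of vehicle wells; lower values mean less growth of the strain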
Conditions: S. cerevisiae deletion strains, growth OD

Measured: normalized growth

Cc1c(NC(=O)c2cccnc2)c(=O)n(-c2ccccc2)n1C
inactive: locus YAL013W, strain DEP1, stronger effect = lower value 0.996 | locus YAL021C, strain ccr4, stronger effect = lower value 1.02 | locus YAL026C, strain drs2, stronger effect = lower value 0.999 | locus YAL030W, strain snc1, stronger effect = lower value 1 | locus YBL061C, strain skt5, stronger effect = lower value 1 | locus YBR009C, strain hhf1, stronger effect = lower value 0.966 | locus YBR021W, strain FUR4, stronger effect = lower value 1.03 | locus YBR023C, strain chs3, stronger effect = lower value 1.01 | locus YBR171W, strain sec66, stronger effect = lower value 1 | locus YBR229C, strain ROT2, stronger effect = lower value 0.964 | locus YBR231C, strain swc5, stronger effect = lower value 1.01 | locus YBR279W, strain paf1, stronger effect = lower value 0.999 | locus YCL011C, strain gbp2, stronger effect = lower value 1 | locus YCL016C, strain dcc1, stronger effect = lower value 0.999 | locus YCL029C, strain bik1, stronger effect = lower value 0.997 | locus YCL061C, strain MRC1, stronger effect = lower value 1 | locus YCL069W, strain vba3, stronger effect = lower value 0.989 | locus YCR088W, strain abp1, stronger effect = lower value 0.997 | locus YDL005C, strain med2, stronger effect = lower value 1 | locus YDL035C, strain GPR1, stronger effect = lower value 0.992 | locus YDL040C, strain nat1, stronger effect = lower value 0.988 | locus YDL074C, strain BRE1, stronger effect = lower value 0.949 | locus YDL101C, strain DUN1, stronger effect = lower value 0.981 | locus YDL134C, strain PPH21, stronger effect = lower value 1.01 | locus YDL185W, strain tfp1, stronger effect = lower value 0.983 | locus YDL192W, strain arf1, stronger effect = lower value 0.994 | locus YDR001C, strain nth1, stronger effect = lower value 0.992 | locus YDR069C, strain doa4, stronger effect = lower value 1.01 | locus YDR101C, strain arx1, stronger effect = lower value 0.988 | locus YDR137W, strain rgp1, stronger effect = lower value 0.992 | locus YDR159W, strain sac3, stronger effect = lower value 1 | locus YDR162C, strain NBP2, stronger effect = lower value 1 | locus YDR195W, strain ref2 0.998 | locus YDR297W, strain sur2, stronger effect = lower value 0.999 | locus YDR318W, strain mcm21, stronger effect = lower value 1 | locus YDR334W, strain swr1, stronger effect = lower value 0.999 | locus YDR335W, strain msn5, stronger effect = lower value 0.997 | locus YDR388W, stronger effect = lower value 1 | locus YDR392W, strain spt3, stronger effect = lower value 0.934 | locus YDR502C, strain sam2, stronger effect = lower value 0.994 | locus YEL003W, strain gim4, stronger effect = lower value 1 | locus YEL037C, strain rad23, stronger effect = lower value 0.994 | locus YEL061C, strain CIN8 (second series), stronger effect = lower value 1 | locus YEL061C, strain CIN8, stronger effect = lower value 0.98 | locus YER015W, strain faa2, stronger effect = lower value 1 | locus YER016W, strain bim1, stronger effect = lower value 1 | locus YER110C, stronger effect = lower value 0.997 | locus YER111C, strain swi4, stronger effect = lower value 0.997 | locus YER155C, strain BEM2 (second series), stronger effect = lower value 1.02 | locus YER155C, strain BEM2, stronger effect = lower value 1 | locus YER167W, strain BCK2, stronger effect = lower value 1 | locus YFR010W, strain ubp6, stronger effect = lower value 0.997 | locus YGL078C, strain dbp3, stronger effect = lower value 0.988 | locus YGL086W, strain mad1, stronger effect = lower value 0.985 | locus YGL167C, strain pmr1, stronger effect = lower value 1 | locus YGL173C, strain kem1, stronger effect = lower value 1.01 | locus YGL227W, strain vid30, stronger effect = lower value 0.998 | locus YGL240W, strain doc1, stronger effect = lower value 1.01 | locus YGL248W, strain PDE1, stronger effect = lower value 0.974 | locus YGL253W, strain hxk2, stronger effect = lower value 1 | locus YGR078C, strain PAC10, stronger effect = lower value 0.97 | locus YGR135W, strain pre9, stronger effect = lower value 1.07 | locus YGR252W, strain gcn5, stronger effect = lower value 1.02 | locus YHR013C, strain ard1, stronger effect = lower value 0.96 | locus YHR027C, strain rpn1, stronger effect = lower value 1.01 | locus YHR030C, strain SLT2, stronger effect = lower value 1 and 1.04 | locus YHR079C, strain IRE1 (second series), stronger effect = lower value 0.992 | locus YHR079C, strain IRE1, stronger effect = lower value 1.02 | locus YHR094C, strain hxt1, stronger effect = lower value 0.998 | locus YHR129C, strain ARP1, stronger effect = lower value 1 | locus YHR142W, strain chs7, stronger effect = lower value 1 | locus YHR200W, strain rpn10, stronger effect = lower value 0.992 | locus YIL066C, strain RNR3, stronger effect = lower value 0.974 | locus YIL073C, strain SPO22, stronger effect = lower value 1.04 | locus YIL125W, strain kgd1, stronger effect = lower value 0.987 | locus YIR030C, strain dcg1, stronger effect = lower value 0.999 | locus YJL092W, strain hpr5, stronger effect = lower value 1 | locus YJL095W, strain BCK1 (second series), stronger effect = lower value 1 | locus YJL095W, strain BCK1, stronger effect = lower value 0.964 and 1.04 | locus YJL115W, strain asf1, stronger effect = lower value 1 | locus YJL129C, strain trk1, stronger effect = lower value 1.01 | locus YJL134W, strain LCB3, stronger effect = lower value 0.995 | locus YJL154C, strain vps35, stronger effect = lower value 0.989 | locus YJL164C, strain tpk1, stronger effect = lower value 1.01 | locus YJL166W, strain qcr8, stronger effect = lower value 1.01 | locus YJL168C, strain set2, stronger effect = lower value 0.987 | locus YJL187C, strain SWE1 (second series), stronger effect = lower value 0.95 | locus YJL187C, strain SWE1, stronger effect = lower value 0.999 | locus YJR043C, strain POL32, stronger effect = lower value 0.924

Source: PubChem BioAssay AID1159580 (chemical genetic matrix, 2015)
